# Measured values: PubChem BioAssay AID1159580 (chemical genetic matrix, 2015)
# The campaign covered roughly 5,500 compounds. About 2,000 (36%) were called active. Inconclusive results (about 18%) are left out. Some of the results follow. A number with no mark means an inactive call. No stated cut-off is given here; in the data, active means normalized growth mostly below about 0.91 (no sharp cut-off); inconclusive means no clear call, values can overlap the other calls; inactive means mostly above about 0.92.
# Experiment: chemical genetic growth profiling, strain panel (AID 1159580);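 further: tested at 20 µM; growth read once vehicle control cultures reached saturation at 30 °C; 1 = growth at the plate median or of vehicle wells; lower values mean less growth of the strain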
# Conditions: growth OD
smiles,measurement,setting,value
CC(=O)Oc1ccc2c(c1)CCC1C2CC[C@]2(C)C(=O)CCC12 (stereo not given in full),normalized growth,"S. cerevisiae deletion strains, locus YJR043C, strain POL32, hits give low values",0.982
same,normalized growth,"S. cerevisiae deletion strains, locus YJR066W, strain TOR1, hits give low values",0.895
same,normalized growth,"S. cerevisiae deletion strains, locus YKL009W, strain mrt4, hits give low values",0.972
same,normalized growth,"S. cerevisiae deletion strains, locus YKL068W, hits give low values",1.02
same,normalized growth,"S. cerevisiae deletion strains, locus YKL085W, strain MDH1 (second series), hits give low values",1
same,normalized growth,"S. cerevisiae deletion strains, locus YKL085W, strain MDH1, hits give low values",1
same,normalized growth,"S. cerevisiae deletion strains, locus YKL160W, strain elf1, hits give low values",0.986
same,normalized growth,"S. cerevisiae deletion strains, locus YKL190W, strain CNB1, hits give low values",1
same,normalized growth,"S. cerevisiae deletion strains, locus YKR001C, strain vps1, hits give low values",1.01
same,normalized growth,"S. cerevisiae deletion strains, locus YKR026C, strain gcn3, hits give low values",0.984
same,normalized growth,"S. cerevisiae deletion strains, locus YKR091W, strain srl3, hits give low values",0.985
same,normalized growth,"S. cerevisiae deletion strains, locus YLL001W, strain dnm1, hits give low values",0.964
same,normalized growth,"S. cerevisiae deletion strains, locus YLL026W, hits give low values",0.988
same,normalized growth,"S. cerevisiae deletion strains, locus YLL041C, strain sdh2, hits give low values",0.983
same,normalized growth,"S. cerevisiae deletion strains, locus YLR027C, strain aat2, hits give low values",0.983
same,normalized growth,"S. cerevisiae deletion strains, locus YLR039C, strain RIC1, hits give low values",0.725
same,normalized growth,"S. cerevisiae deletion strains, locus YLR058C, strain SHM2, hits give low values",0.987
same,normalized growth,"S. cerevisiae deletion strains, locus YLR102C, strain apc9, hits give low values",1.02
same,normalized growth,"S. cerevisiae deletion strains, locus YLR113W, strain HOG1, hits give low values",0.991
same,normalized growth,"S. cerevisiae deletion strains, locus YLR221C, strain rsa3, hits give low values",0.991
same,normalized growth,"S. cerevisiae deletion strains, locus YLR258W, strain gsy2, hits give low values",0.985
same,normalized growth,"S. cerevisiae deletion strains, locus YLR262C, strain YPT6 (second series), hits give low values",0.689 (active)
same,normalized growth,"S. cerevisiae deletion strains, locus YLR262C, strain YPT6, hits give low values",0.623
same,normalized growth,"S. cerevisiae deletion strains, locus YLR268W, strain sec22, hits give low values",1.01
same,normalized growth,"S. cerevisiae deletion strains, locus YLR320W, strain mms22, hits give low values",0.983
same,normalized growth,"S. cerevisiae deletion strains, locus YLR330W, strain CHS5, hits give low values",1
same,normalized growth,"S. cerevisiae deletion strains, locus YLR342W, strain FKS1 (second series), hits give low values",0.959
same,normalized growth,"S. cerevisiae deletion strains, locus YLR342W, strain FKS1, hits give low values",0.965
same,normalized growth,"S. cerevisiae deletion strains, locus YLR357W, strain rsc2, hits give low values",0.981
same,normalized growth,"S. cerevisiae deletion strains, locus YLR370C, strain arc18, hits give low values",0.975
same,normalized growth,"S. cerevisiae deletion strains, locus YLR371W, strain rom2, hits give low values",1.02
same,normalized growth,"S. cerevisiae deletion strains, locus YLR384C, strain iki3, hits give low values",0.961
same,normalized growth,"S. cerevisiae deletion strains, locus YLR418C, strain cdc73, hits give low values",0.966
same,normalized growth,"S. cerevisiae deletion strains, locus YML016C, strain PPZ1, hits give low values",1
same,normalized growth,"S. cerevisiae deletion strains, locus YML032C, strain rad52, hits give low values",0.997
same,normalized growth,"S. cerevisiae deletion strains, locus YML120C, strain ndi1, hits give low values",0.986
same,normalized growth,"S. cerevisiae deletion strains, locus YML124C, strain tub3, hits give low values",1.02
same,normalized growth,"S. cerevisiae deletion strains, locus YMR058W, strain fet3, hits give low values",0.96
same,normalized growth,"S. cerevisiae deletion strains, locus YMR078C, strain ctf18, hits give low values",0.999
same,normalized growth,"S. cerevisiae deletion strains, locus YMR125W, strain sto1, hits give low values",0.992
same,normalized growth,"S. cerevisiae deletion strains, locus YMR129W, hits give low values",0.987
same,normalized growth,"S. cerevisiae deletion strains, locus YMR205C, strain PFK2, hits give low values",0.947
same,normalized growth,"S. cerevisiae deletion strains, locus YMR223W, strain ubp8, hits give low values",0.996
same,normalized growth,"S. cerevisiae deletion strains, locus YMR231W, strain pep5, hits give low values",0.964
same,normalized growth,"S. cerevisiae deletion strains, locus YMR307W, strain GAS1, hits give low values",1.07
same,normalized growth,"S. cerevisiae deletion strains, locus YNL067W, strain RPL9B, hits give low values",0.956
same,normalized growth,"S. cerevisiae deletion strains, locus YNL071W, strain lat1, hits give low values",0.994
same,normalized growth,"S. cerevisiae deletion strains, locus YNL128W, strain TEP1, hits give low values",1.02
same,normalized growth,"S. cerevisiae deletion strains, locus YNL183C, strain NPR1, hits give low values",0.894
same,normalized growth,"S. cerevisiae deletion strains, locus YNL209W, strain ssb2, hits give low values",0.982
same,normalized growth,"S. cerevisiae deletion strains, locus YNL233W, strain BNI4, hits give low values",0.949
same,normalized growth,"S. cerevisiae deletion strains, locus YNL248C, strain rpa49, hits give low values",1
same,normalized growth,"S. cerevisiae deletion strains, locus YNL250W, strain rad50, hits give low values",1.01
same,normalized growth,"S. cerevisiae deletion strains, locus YNL271C, strain bni1, hits give low values",1.02
same,normalized growth,"S. cerevisiae deletion strains, locus YNL298W, strain CLA4, hits give low values",0.962
same,normalized growth,"S. cerevisiae deletion strains, locus YNL307C, strain MCK1, hits give low values",1.01
same,normalized growth,"S. cerevisiae deletion strains, locus YNL322C, strain KRE1 (second series), hits give low values",0.967
same,normalized growth,"S. cerevisiae deletion strains, locus YNL322C, strain KRE1, hits give low values",1
same,normalized growth,"S. cerevisiae deletion strains, locus YNR049C, strain mso1, hits give low values",0.992
same,normalized growth,"S. cerevisiae deletion strains, locus YNR052C, strain pop2, hits give low values",0.996
same,normalized growth,"S. cerevisiae deletion strains, locus YOL006C, strain TOP1, hits give low values",0.719
same,normalized growth,"S. cerevisiae deletion strains, locus YOL012C, strain htz1",1.64
same,normalized growth,"S. cerevisiae deletion strains, locus YOL147C, strain pex11, hits give low values",1.01
same,normalized growth,"S. cerevisiae deletion strains, locus YOR001W, strain rrp6, hits give low values",0.972
same,normalized growth,"S. cerevisiae deletion strains, locus YOR061W, strain CKA2, hits give low values",1
same,normalized growth,"S. cerevisiae deletion strains, locus YOR069W, strain VPS5, hits give low values",1.01
same,normalized growth,"S. cerevisiae deletion strains, locus YOR070C, strain gyp1, hits give low values",0.988
same,normalized growth,"S. cerevisiae deletion strains, locus YOR080W, strain dia2, hits give low values",0.983
same,normalized growth,"S. cerevisiae deletion strains, locus YOR083W, strain WHI5, hits give low values",0.976
same,normalized growth,"S. cerevisiae deletion strains, locus YOR106W, strain vam3, hits give low values",0.968
same,normalized growth,"S. cerevisiae deletion strains, locus YOR136W, strain idh2, hits give low values",1.01
same,normalized growth,"S. cerevisiae deletion strains, locus YOR144C, strain elg1, hits give low values",1.01
same,normalized growth,"S. cerevisiae deletion strains, locus YOR184W, strain ser1, hits give low values",0.86 (active)
same,normalized growth,"S. cerevisiae deletion strains, locus YOR231W, strain MKK1, hits give low values",0.928
same,normalized growth,"S. cerevisiae deletion strains, locus YOR265W, strain rbl2, hits give low values",0.989
same,normalized growth,"S. cerevisiae deletion strains, locus YOR270C, strain vph1, hits give low values",0.975
same,normalized growth,"S. cerevisiae deletion strains, locus YOR290C, strain snf2, hits give low values",0.998
same,normalized growth,"S. cerevisiae deletion strains, locus YOR316C, strain cot1, hits give low values",1.03
same,normalized growth,"S. cerevisiae deletion strains, locus YPL051W, strain arl3, hits give low values",0.979
same,normalized growth,"S. cerevisiae deletion strains, locus YPL078C, strain atp4, hits give low values",0.959
same,normalized growth,"S. cerevisiae deletion strains, locus YPL106C, strain sse1, hits give low values",1.02
same,normalized growth,"S. cerevisiae deletion strains, locus YPL240C, strain hsp82, hits give low values",0.969
same,normalized growth,"S. cerevisiae deletion strains, locus YPL241C, strain CIN2, hits give low values",1.01
same,normalized growth,"S. cerevisiae deletion strains, locus YPL256C, strain CLN2, hits give low values",0.945
same,normalized growth,"S. cerevisiae deletion strains, locus YPR119W, strain clb2, hits give low values",1.01
same,normalized growth,"S. cerevisiae deletion strains, locus YPR141C, strain kar3, hits give low values",1.02
same,normalized growth,"S. cerevisiae deletion strains, locus YPR163C, strain tif3, hits give low values",1.03
same,normalized growth,"S. cerevisiae deletion strains, locus YPR167C, strain met16, hits give low values",1.02
same,normalized growth,"S. cerevisiae deletion strains, strain wtn01, hits give low values",0.997
same,normalized growth,"S. cerevisiae strains, strain wild type, hits give low values",0.993
